Activity calls are given as the source filed them. The calls were made as follows: active = hit-call score of the fitted dose curve at least 0.9, where 1 is the maximum; inactive = score below 0.9.
How the values were obtained:
[1] = ATG_CRE_CIS: Attagene CIS-FACTORIAL HepG2 Assay for human cAMP Responsive Element (CRE) binding protein 3 (AID 2282926); settings: HepG2 CRE cis-reporter, Attagene multiplexed mRNA; actives raise or lower the signal
How it was run: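 Assay format: transient reporter transfection of HepG2, 24 h treatment, total RNA isolation with DNase I step. Reporter abundance read by fluorescence after PCR and capillary separation; DMSO-normalised gain or loss fitting.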

[2] = biological target: CCAAT/enhancer-binding protein beta (Homo sapiens) (UniProt P17676); assay: ATG_C_EBP_CIS: Attagene CIS-FACTORIAL HepG2 Assay for human CCAAT/Enhancer Binding Protein (C/EBP) beta (AID 2282927); settings: HepG2 Attagene cis-factorial transcription factor reporter; actives raise or lower the signal
Sequence of CCAAT/enhancer-binding protein beta (Homo sapiens) (P17676 whole entry, looked up): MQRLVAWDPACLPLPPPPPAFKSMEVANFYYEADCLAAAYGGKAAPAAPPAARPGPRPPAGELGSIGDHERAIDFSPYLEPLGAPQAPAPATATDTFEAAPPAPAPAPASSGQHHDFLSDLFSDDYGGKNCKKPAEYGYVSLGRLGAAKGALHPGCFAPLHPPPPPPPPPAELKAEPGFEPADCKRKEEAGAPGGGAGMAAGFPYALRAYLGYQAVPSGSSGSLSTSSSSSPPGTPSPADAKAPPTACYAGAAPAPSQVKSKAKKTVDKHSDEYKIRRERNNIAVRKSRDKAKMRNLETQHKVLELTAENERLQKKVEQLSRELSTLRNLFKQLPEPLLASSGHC
How it was run: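 RT-PCR/capillary electrophoresis fluorescence of reporter mRNA, 24 h post-dose, in HepG2 cells carrying transfected cis-promoter reporter units. Bidirectional curve fitting against DMSO baseline captures gain or loss of signal.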

[3] = ATG_CMV_CIS: Attagene CIS-FACTORIAL HepG2 Assay for human CMV (Internal Marker) (AID 2282928); settings: HepG2 CMV promoter reporter, transcription factor profiling; actives raise or lower the signal;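 also: endpoint acts as a background internal control marker rather than a target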
How it was run: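 Fluorescence intensity of RT-PCR-derived reporter fragments, resolved by capillary electrophoresis, gives the signal. HepG2 liver cells bearing transfected cis-element reporters were treated 24 h; activity in either direction was fit relative to DMSO-treated controls.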

[4] = ATG_DR4_LXR_CIS: Attagene CIS-FACTORIAL HepG2 Assay for human Liver X Receptor (LXR), DR4 submotif (AID 2282929); settings: HepG2 Attagene DR4 cis-reporter, mRNA transcription; actives raise or lower the signal
How it was run: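 Cells were transfected with multiple reporter transcription units, exposed to chemicals for 24 hours, then lysed for RNA. Reporter mRNA induction was measured by RT-PCR with capillary electrophoresis detection and fitted in both directions relative to DMSO.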

[5] = ATG_AP_1_CIS: Attagene CIS-FACTORIAL HepG2 Assay for human Activator Protein 1 (AP-1) (AID 2282931); settings: HepG2 Attagene cis-factorial AP-1 reporter mRNA; actives raise or lower the signal
How it was run: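 Endogenous transcription-factor activity in human HepG2 liver cells is read through a cis-promoter reporter transcript, sampled 24 h after dosing. Detection uses RT-PCR with capillary electrophoresis; values come from bidirectional fitting relative to DMSO.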

[6] = ATG_AP_2_CIS: Attagene CIS-FACTORIAL HepG2 Assay for human Activator Protein 2 (AP-2) (AID 2282932); settings: HepG2 AP-2 cis-reporter, Attagene transcription factor profiling; actives raise or lower the signal
How it was run: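 Cells (HepG2) transfected with promoter-driven reporter constructs, treated 24 h. Total RNA reverse-transcribed, reporter cDNA PCR-amplified, FAM-labelled by primer extension, digested, resolved by capillary electrophoresis. Activity fitted both directions versus DMSO.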

[7] = ATG_BRE_CIS: Attagene CIS-FACTORIAL HepG2 Assay for human Bone Morphogenetic Protein (BMP) Response Element (BRE) (AID 2282933); settings: HepG2 BMP response element reporter, Attagene transcription factor profiling; actives raise or lower the signal
How it was run: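 Transient MRTU transfection of human HepG2 liver cells; 24 h compound treatment; total RNA isolated, reverse-transcribed, PCR-amplified, 6-FAM labelled, HpaI-cut, capillary electrophoresis. DMSO = negative control/baseline, bidirectional fit.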

[8] = biological target: Transcription factor E2F1 (Homo sapiens) (UniProt Q01094); assay: ATG_E2F_CIS: Attagene CIS-FACTORIAL HepG2 Assay for human E2F Transcription Factor 1 (AID 2282935); settings: HepG2 Attagene cis-reporter, E2F reporter RNA transcripts; actives raise or lower the signal
Sequence of Transcription factor E2F1 (Homo sapiens) (Q01094 whole entry, looked up): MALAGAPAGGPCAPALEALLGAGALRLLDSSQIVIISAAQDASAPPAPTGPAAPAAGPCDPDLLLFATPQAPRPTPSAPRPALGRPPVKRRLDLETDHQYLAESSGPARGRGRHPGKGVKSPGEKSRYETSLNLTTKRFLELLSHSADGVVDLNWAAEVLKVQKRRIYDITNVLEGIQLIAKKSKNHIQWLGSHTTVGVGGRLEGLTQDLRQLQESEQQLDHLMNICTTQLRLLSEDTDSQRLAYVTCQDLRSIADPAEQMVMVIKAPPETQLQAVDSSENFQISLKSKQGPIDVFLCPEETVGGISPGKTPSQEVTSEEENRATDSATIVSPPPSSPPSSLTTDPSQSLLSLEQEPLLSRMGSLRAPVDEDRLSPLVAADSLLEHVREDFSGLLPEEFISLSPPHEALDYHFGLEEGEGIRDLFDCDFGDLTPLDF
How it was run: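 First, HepG2 cells were transfected with reporter transcription units. Next, they were dosed for 24 h. Then RNA was isolated, converted to cDNA, PCR-amplified, FAM-labeled, HpaI-digested and analyzed by capillary electrophoresis.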

[9] = ATG_E_Box_CIS: Attagene CIS-FACTORIAL HepG2 Assay for human Enhancer Box (E-box) (AID 2282936); settings: HepG2 E-box cis-reporter transcription, actives raise or lower the signal
How it was run: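 Endogenous transcription factor activity was sensed in human HepG2 liver cells through transfected cis-promoter reporter units. After 24 h of dosing, total RNA was reverse-transcribed and reporter cDNA resolved by capillary electrophoresis.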

[10] = ATG_M_61_CIS: Attagene CIS-FACTORIAL HepG2 Assay for M61 Transcription Factor (Internal Marker) (AID 2282937); settings: HepG2 Attagene CIS-FACTORIAL M61 internal marker reporter; actives raise or lower the signal
How it was run: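 Cells were transfected with reporter units under cis-regulatory promoters, treated with chemicals for 24 h, then lysed for RNA. Reporter transcripts were quantified by RT-PCR and capillary electrophoresis, and activity was fitted bidirectionally against DMSO.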

[11] = ATG_M_19_CIS: Attagene CIS-FACTORIAL HepG2 Assay for M19 Transcription Factor (Internal Marker) (AID 2282939); settings: HepG2 Attagene CIS-FACTORIAL M19 internal marker reporter; actives raise or lower the signal
How it was run: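 Transfect HepG2 with MRTU reporter library → dose chemical, 24 h → isolate total RNA, reverse-transcribe with oligo(dT) → PCR, 6-FAM label, HpaI cut (2 h, 37 C) → capillary electrophoresis. Bidirectional fit vs DMSO.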

[12] = ATG_ERE_CIS: Attagene CIS-FACTORIAL HepG2 Assay for Estrogen Response Element (ERE) (AID 2282940); settings: HepG2 ERE cis-reporter, Attagene RNA transcript; actives raise or lower the signal
How it was run: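 Transient MRTU transfection of human HepG2; cis-element promoters; 24 h dosing; total RNA → RT (oligo dT) → PCR → 6-FAM primer extension → HpaI digest → CE fluorescence. Bidirectional fit, DMSO baseline.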

[13] = ATG_Ets_CIS: Attagene CIS-FACTORIAL HepG2 Assay for human Erythroblast Transformation Specific (ETS) (AID 2282941); settings: HepG2 ETS cis-reporter transcription, actives raise or lower the signal
How it was run: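 Multiplexed reporter transcript profiling: HepG2, 24 h treatment, total RNA to cDNA, PCR, 6-FAM labelling, HpaI cut, capillary electrophoresis. Gain- or loss-of-signal fitted against DMSO.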

[14] = biological target: Hepatocyte nuclear factor 3-beta (Homo sapiens) (UniProt Q9Y261); assay: ATG_FoxA2_CIS: Attagene CIS-FACTORIAL HepG2 Assay for human Forkhead box A2 (FOXA2) (AID 2282942); settings: HepG2 cis-reporter transcription factor activity, 24 h; actives raise or lower the signal
Sequence of Hepatocyte nuclear factor 3-beta (Homo sapiens) (Q9Y261 whole entry, looked up): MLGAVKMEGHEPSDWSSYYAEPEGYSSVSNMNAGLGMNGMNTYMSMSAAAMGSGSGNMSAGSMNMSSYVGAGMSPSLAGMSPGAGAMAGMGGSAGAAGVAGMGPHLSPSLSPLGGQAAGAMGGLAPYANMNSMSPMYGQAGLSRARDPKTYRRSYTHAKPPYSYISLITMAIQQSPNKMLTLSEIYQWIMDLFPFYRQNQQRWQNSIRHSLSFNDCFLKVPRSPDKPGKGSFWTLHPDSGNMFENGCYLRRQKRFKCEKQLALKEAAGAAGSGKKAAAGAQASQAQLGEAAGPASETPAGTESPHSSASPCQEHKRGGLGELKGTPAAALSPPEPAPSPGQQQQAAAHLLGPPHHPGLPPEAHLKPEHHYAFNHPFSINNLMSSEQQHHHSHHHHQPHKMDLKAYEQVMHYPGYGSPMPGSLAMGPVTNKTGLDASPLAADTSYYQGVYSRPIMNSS
How it was run: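 Endogenous transcription factor activity was read in HepG2 cells carrying transiently transfected cis-promoter reporter units. After 24 h dosing, reporter mRNA was quantified by RT-PCR and capillary electrophoresis, and values fitted bidirectionally versus DMSO.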

[15] = ATG_FoxO_CIS: Attagene CIS-FACTORIAL HepG2 Assay for human Forkhead box O (FoxO) (AID 2282943); settings: HepG2 Attagene cis-reporter, FoxO element, mRNA; actives raise or lower the signal
How it was run: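 HepG2 cells transiently transfected with cis-promoter-driven multiple reporter transcription units; 24 h after chemical dosing, reporter mRNA quantified by RT-PCR, fluorescent primer extension, HpaI digestion and capillary electrophoresis. Bidirectional fitting versus DMSO baseline.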

[16] = ATG_GATA_CIS: Attagene CIS-FACTORIAL HepG2 Assay for human GATA Binding Protein (AID 2282944); settings: HepG2 GATA cis-element reporter, Attagene multiplex mRNA; actives raise or lower the signal
How it was run: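 Transient MRTU transfection, HepG2, 24 h compound exposure. Total RNA → oligo(dT) RT → PCR → 6-FAM primer extension → HpaI cut → CE. Bidirectional fit vs DMSO.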

[17] = ATG_GLI_CIS: Attagene CIS-FACTORIAL HepG2 Assay for human Zinc Finger Protein GLI1 (AID 2282945); settings: HepG2, Attagene cis-factorial reporter mRNA, GLI element; actives raise or lower the signal
How it was run: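 HepG2 cells transiently transfected with cis-promoter multiplexed reporter units report endogenous transcription factor activity. After 24 h chemical exposure, reporter mRNA was quantified by RT-PCR, 6-FAM labelling, HpaI digestion and capillary electrophoresis, with bidirectional fitting against DMSO.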

[18] = ATG_EGR_CIS: Attagene CIS-FACTORIAL HepG2 Assay for human Early Growth Response 1 (EGR1) (AID 2282938); settings: HepG2 Attagene CIS-FACTORIAL EGR reporter mRNA; actives raise or lower the signal
How it was run: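 Endogenous TF activity in HepG2 liver cells was gauged through cis-promoter reporter constructs transiently transfected. After 24 h dosing, reporter mRNA was quantified by RT-PCR and capillary electrophoresis, and curves fitted in both directions versus DMSO.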

[19] = biological target: Aryl hydrocarbon receptor (Homo sapiens) (UniProt P35869); assay: ATG_Ahr_CIS: Attagene CIS-FACTORIAL HepG2 Assay for human Aryl Hydrocarbon Receptor (Ahr) (AID 2282930); settings: HepG2 AhR cis-factorial reporter transcription; actives raise or lower the signal
Sequence of Aryl hydrocarbon receptor (Homo sapiens) (P35869 whole entry, looked up): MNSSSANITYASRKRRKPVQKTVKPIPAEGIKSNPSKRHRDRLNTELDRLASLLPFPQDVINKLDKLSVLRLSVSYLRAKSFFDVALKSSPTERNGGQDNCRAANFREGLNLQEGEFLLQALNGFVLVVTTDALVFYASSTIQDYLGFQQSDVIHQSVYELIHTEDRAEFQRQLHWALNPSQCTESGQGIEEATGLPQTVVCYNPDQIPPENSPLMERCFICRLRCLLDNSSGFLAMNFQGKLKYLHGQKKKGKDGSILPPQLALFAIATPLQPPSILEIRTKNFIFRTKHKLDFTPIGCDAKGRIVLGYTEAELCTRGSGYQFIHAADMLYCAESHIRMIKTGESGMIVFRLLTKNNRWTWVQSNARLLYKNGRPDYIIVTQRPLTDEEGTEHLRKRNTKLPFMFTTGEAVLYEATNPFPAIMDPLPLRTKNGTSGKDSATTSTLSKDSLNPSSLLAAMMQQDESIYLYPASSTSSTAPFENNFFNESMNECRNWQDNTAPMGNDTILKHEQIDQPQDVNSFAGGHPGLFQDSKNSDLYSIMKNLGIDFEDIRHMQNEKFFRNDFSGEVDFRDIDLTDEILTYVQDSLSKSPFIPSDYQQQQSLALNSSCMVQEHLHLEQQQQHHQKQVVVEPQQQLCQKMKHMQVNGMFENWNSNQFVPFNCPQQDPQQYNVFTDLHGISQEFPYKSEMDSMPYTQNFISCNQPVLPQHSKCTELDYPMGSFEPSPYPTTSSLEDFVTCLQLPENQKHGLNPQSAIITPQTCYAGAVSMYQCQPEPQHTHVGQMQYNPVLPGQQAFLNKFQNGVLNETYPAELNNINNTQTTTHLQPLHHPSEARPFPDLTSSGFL
How it was run: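 HepG2 cells transiently transfected with cis-element-driven multiplexed reporter transcription units; endogenous transcription factor activity measured as reporter mRNA 24 h after dosing. RT-PCR, 6-FAM labelling, HpaI digestion, capillary electrophoresis; bidirectional fitting versus DMSO baseline.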

[20] = biological target: Retinoic acid receptor alpha (Homo sapiens) (UniProt P10276); assay: ATG_DR5_RAR_CIS: Attagene CIS-FACTORIAL HepG2 Assay for human Retinoic Acid Receptor Alpha (RARE), DR5 submotif (AID 2282934); settings: HepG2 Attagene cis-factorial RARE DR5 reporter, mRNA; actives raise or lower the signal
Sequence of Retinoic acid receptor alpha (Homo sapiens) (P10276 whole entry, looked up): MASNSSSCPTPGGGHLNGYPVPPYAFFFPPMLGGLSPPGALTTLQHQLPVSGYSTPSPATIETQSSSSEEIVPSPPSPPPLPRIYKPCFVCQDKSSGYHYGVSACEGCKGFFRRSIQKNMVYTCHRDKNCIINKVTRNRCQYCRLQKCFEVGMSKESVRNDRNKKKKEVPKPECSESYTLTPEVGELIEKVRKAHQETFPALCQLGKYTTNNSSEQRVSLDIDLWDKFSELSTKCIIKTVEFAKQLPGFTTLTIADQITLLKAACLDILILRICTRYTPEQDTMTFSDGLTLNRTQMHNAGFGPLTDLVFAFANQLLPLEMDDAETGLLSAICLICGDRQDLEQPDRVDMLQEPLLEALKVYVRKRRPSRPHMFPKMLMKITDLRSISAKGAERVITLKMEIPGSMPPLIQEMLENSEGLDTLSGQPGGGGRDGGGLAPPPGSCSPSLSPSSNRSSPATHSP
How it was run: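 HepG2 cells transiently transfected with multiplexed reporter units under cis (DR5 RARE) promoters, so endogenous transcription factor activity is measured. After 24 h compound exposure, reporter mRNA is quantified by RT-PCR with fluorescent labelling and capillary electrophoresis; bidirectional fitting versus DMSO.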

Measured: AC50

CCCCCCCCCC=O
not listed: [18] | [19] | [20]
inactive: all other assays above

COc1ccc(O)cc1
not listed: [12] | [15] | [19] | [20]
inactive: all other assays above

CC(CN1c2ccccc2Sc2ccccc21)N(C)C (stereo not given)
active: [4] 33.4 µM | [6] 40.6 µM | [8] 33.4 µM | [9] 55.5 µM | [18] 25.2 µM
not listed: [3] | [12] | [17]
inactive: all other assays above

c1cc(C(c2ccc(OCC3CO3)cc2)c2ccc(OCC3CO3)cc2)ccc1OCC1CO1 (stereo not given)
inactive: [2] | [8] | [10] | [12] | [13] | [17]
active: [1] 25.2 µM | [3] 26.3 µM | [4] 53.2 µM | [5] 19.8 µM | [6] 8.7 µM | [9] 100 µM | [18] 8.73 µM | [11] 175 µM | [14] 185 µM | [15] 167 µM | [16] 180 µM

Nc1cc(Cl)c(O)c(Cl)c1
active: [3] 186 µM | [18] 136 µM | [15] 135 µM | [17] 157 µM
not listed: [8] | [14] | [19] | [20]
inactive: all other assays above

CC1CCC(C(C)CS)CC1S (stereo not given)
active: [1] 33.4 µM
not listed: [8] | [12] | [13] | [14] | [16] | [19]
inactive: all other assays above

COC(=O)C1=C(C)NC(C)=C(C(=O)OCCN(C)Cc2ccccc2)C1c1cccc([N+](=O)[O-])c1 (stereo not given)
active: [2] 15.5 µM | [4] 8.22 µM | [6] 26.5 µM | [7] 17.9 µM | [8] 25 µM | [9] 19.4 µM | [17] 99.5 µM
not listed: [14] | [19] | [20]
inactive: all other assays above

CCc1ccc(C=O)cc1
not listed: [7] | [12] | [19] | [20]
inactive: all other assays above
